From PubChem BioAssay AID1159580 (chemical genetic matrix, 2015)
Values joined by “and” are separate entries in the source; they are usually repeats but may differ in a detail not shown here. Equal values may be shown once. The campaign covered roughly 5,500 compounds. About 2,000 (36%) were called active. Inconclusive results (about 18%) are left out. Cut-off read from the data, not from the text of the source: active = normalized growth mostly below about 0.91 (no sharp cut-off); inconclusive = no clear call, values can overlap the other calls; inactive = mostly above about 0.92. The list shows a part of the results.

Assay: chemical genetic growth profiling, strain panel (AID 1159580);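 note: tested at 20 µM; growth read once vehicle control cultures reached saturation at 30 °C; 1 = growth at the plate median or of vehicle wells; lower values mean less growth of the strain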
Conditions: S. cerevisiae deletion strains, growth OD

Measured: normalized growth

CC(C(=O)O)c1ccc(C(=O)c2cccs2)cc1 (configuration not stated)
inactive: locus YAL021C, strain ccr4, active compounds read low 1.02 | locus YAL026C, strain drs2, active compounds read low 1.01 | locus YAL030W, strain snc1, active compounds read low 1 | locus YBL061C, strain skt5, active compounds read low 1 | locus YBR009C, strain hhf1, active compounds read low 1.01 | locus YBR021W, strain FUR4, active compounds read low 0.987 | locus YBR023C, strain chs3, active compounds read low 0.995 | locus YBR171W, strain sec66, active compounds read low 0.985 | locus YBR229C, strain ROT2, active compounds read low 1.01 | locus YBR231C, strain swc5, active compounds read low 1 | locus YBR279W, strain paf1, active compounds read low 0.996 | locus YCL011C, strain gbp2, active compounds read low 1.01 | locus YCL016C, strain dcc1, active compounds read low 0.998 | locus YCL029C, strain bik1, active compounds read low 1.01 | locus YCL061C, strain MRC1, active compounds read low 1.01 | locus YCL069W, strain vba3, active compounds read low 0.997 | locus YCR088W, strain abp1, active compounds read low 0.996 | locus YDL005C, strain med2, active compounds read low 0.995 | locus YDL035C, strain GPR1, active compounds read low 1.01 | locus YDL040C, strain nat1, active compounds read low 0.998 | locus YDL074C, strain BRE1, active compounds read low 1 | locus YDL101C, strain DUN1, active compounds read low 1.01 | locus YDL134C, strain PPH21, active compounds read low 1 | locus YDL185W, strain tfp1, active compounds read low 0.999 | locus YDL192W, strain arf1, active compounds read low 1.01 | locus YDR001C, strain nth1, active compounds read low 0.993 | locus YDR069C, strain doa4, active compounds read low 0.994 | locus YDR101C, strain arx1, active compounds read low 1 | locus YDR137W, strain rgp1, active compounds read low 0.963 | locus YDR159W, strain sac3, active compounds read low 0.991 | locus YDR162C, strain NBP2, active compounds read low 1.01 | locus YDR195W, strain ref2 0.976 | locus YDR297W, strain sur2, active compounds read low 0.999 | locus YDR318W, strain mcm21, active compounds read low 1.02 | locus YDR334W, strain swr1, active compounds read low 0.989 | locus YDR335W, strain msn5, active compounds read low 1.01 | locus YDR388W, active compounds read low 1.02 | locus YDR392W, strain spt3, active compounds read low 1.03 | locus YDR502C, strain sam2, active compounds read low 1.03 | locus YEL003W, strain gim4, active compounds read low 0.987 | locus YEL037C, strain rad23, active compounds read low 1 | locus YEL061C, strain CIN8 (second series), active compounds read low 1 | locus YEL061C, strain CIN8, active compounds read low 1 | locus YER015W, strain faa2, active compounds read low 0.989 | locus YER016W, strain bim1, active compounds read low 1.02 | locus YER110C, active compounds read low 1.02 | locus YER111C, strain swi4, active compounds read low 0.985 | locus YER155C, strain BEM2 (second series), active compounds read low 1 | locus YER155C, strain BEM2, active compounds read low 0.992 | locus YER167W, strain BCK2, active compounds read low 1 | locus YFR010W, strain ubp6, active compounds read low 0.991 | locus YGL078C, strain dbp3, active compounds read low 1.01 | locus YGL086W, strain mad1, active compounds read low 1 | locus YGL167C, strain pmr1, active compounds read low 0.994 | locus YGL173C, strain kem1, active compounds read low 0.993 | locus YGL227W, strain vid30, active compounds read low 0.99 | locus YGL240W, strain doc1, active compounds read low 1 | locus YGL248W, strain PDE1, active compounds read low 1.01 | locus YGL253W, strain hxk2, active compounds read low 1.01 | locus YGR135W, strain pre9, active compounds read low 1.01 | locus YGR252W, strain gcn5, active compounds read low 1 | locus YHR013C, strain ard1, active compounds read low 0.989 | locus YHR027C, strain rpn1, active compounds read low 1.01 | locus YHR030C, strain SLT2, active compounds read low 0.998 and 1 | locus YHR079C, strain IRE1 (second series), active compounds read low 1.01 | locus YHR079C, strain IRE1, active compounds read low 0.999 | locus YHR094C, strain hxt1, active compounds read low 1.01 | locus YHR129C, strain ARP1, active compounds read low 1 | locus YHR142W, strain chs7, active compounds read low 0.995 | locus YHR200W, strain rpn10, active compounds read low 1.01 | locus YIL066C, strain RNR3, active compounds read low 1.01 | locus YIL073C, strain SPO22, active compounds read low 1.07 | locus YIL125W, strain kgd1, active compounds read low 1.01 | locus YIR030C, strain dcg1, active compounds read low 1.01 | locus YJL092W, strain hpr5, active compounds read low 0.996 | locus YJL095W, strain BCK1 (second series), active compounds read low 1 | locus YJL095W, strain BCK1, active compounds read low 1 and 0.971 | locus YJL115W, strain asf1, active compounds read low 0.995 | locus YJL129C, strain trk1, active compounds read low 0.982 | locus YJL134W, strain LCB3, active compounds read low 1 | locus YJL154C, strain vps35, active compounds read low 0.99 | locus YJL164C, strain tpk1, active compounds read low 1.03 | locus YJL166W, strain qcr8, active compounds read low 0.99 | locus YJL168C, strain set2, active compounds read low 1.01 | locus YJL187C, strain SWE1 (second series), active compounds read low 1.01 | locus YJR043C, strain POL32, active compounds read low 0.982 | locus YJR066W, strain TOR1, active compounds read low 0.952
